HCV inh – blocks hepatitis C virus; 340,000 tested, 3.4% active; Huh7.5.1 HCVcc-Cre infection, luciferase reporter, 44 h; Potency, µM (top dose mostly 41.8 µM), actives largely listed as inhibitors; active = well fitted inhibition curve with a large enough effect; inconclusive = small, poorly fitted or top-dose-only effect, or another doubt; inactive = no such curve, though single readings can be large or run the other way
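After 44 h co-culture of compound, cells and HCVcc-Cre (~0.5 moi), substrate is added for 15 min at room temperature and luciferase measured over 15 sec. Cells were seeded at 1,000/well and pre-cultured 4 h.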
Vaccinia mCherry – vaccinia inhibition (mCherry reporter) | Vaccinia virus mCherry reporter infection, fluorescence | Potency, µM (titrated, usually from 36.5 µM), hits mostly inhibitors | 310,000 tested, 0.63% active; calls by dose curve; tested in A549 cells; also: nearly all actives have a fitted effect of over 35% in size
MARV entry inh – blocks Marburg virus binding to or entry into cells. Marburg virus pseudotyped entry inhibition, cell reporter. 300,000 tested, 1.8% active. AID 540276. Potency, µM (titrated, usually from 37.8 µM), most hits filed as inhibitors; calls by dose curve; tested in HEK293 cells
HCMV antiviral – inhibitors of human cytomegalovirus; activity change, negative = inhibition, % at 57.5 µM; HFF cells, HCMV-luciferase reporter, 72 h; stronger effect = lower value; 410,000 tested, 4.5% active; in the data active = activity change below about -60%; inconclusive = no clear call, values can overlap the other calls; inactive = above about -39%
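Two-dose cell screen: HFF monolayers treated with compounds and infected with luciferase-expressing HCMV at 1 PFU/cell, 72 h at 37C, then lysed for luciferase measurement.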
VACV Venus inh – vaccinia inhibition (Venus reporter); AID 720580; Potency, µM (titrated, usually from 36.5 µM), hits mostly inhibitors; Vaccinia virus Venus reporter expression, fluorescence; 330,000 tested, 0.46% active; calls by dose curve; tested in A549 cells; also: nearly all actives have a fitted effect of over 30% in size
Lassa entry inh – blocks Lassa virus binding to or entry into cells | Lassa virus pseudotype entry inhibition, cell reporter | Potency, µM (doses to about 37.9 µM), most hits filed as inhibitors | 300,000 tested, 1.2% active | AID 540256; calls by dose curve; tested in HEK293 cells; also: nearly all actives have a fitted effect of over 50% in size
Numbers stand for hits; n = inactive; u = inconclusive; x = not tested or not shown; [ ] = dose if it differs, or a comment. An excerpt weighted towards active compounds, which were near 7.8% of everything screened.

SMILES	HCV inh	Vaccinia mCherry	MARV entry inh	HCMV antiviral	VACV Venus inh	Lassa entry inh
Cc1ccc(-n2cc(CNCCCn3ccnc3C)c(-c3ccc(F)cc3)n2)cc1	u	u	u	-81.7	u	u
CN(Cc1ccccc1)Cc1nc2c(c(=O)n(C)c(=O)n2C)n1CCc1ccccc1	35.5µM	n	u	n	n	n
Cc1cc(N)c2ccccc2[n+]1CCCCCCCCCCCCCC[n+]1c(C)cc(N)c2ccccc21	x	x	8.91µM	x	x	x
Cc1cccc(Cn2cc(S(=O)(=O)c3ccccc3)c(=O)c3cc(F)c(N4CCOCC4)cc32)c1	x	n	x	n	n	u
COc1ccc(OCc2cccc(C(=O)NN)c2)cc1	n	n	4.11µM	n	n	u
C/C(=N\NC(=O)c1ccc(CN2CCOCC2)cc1)c1ccc([N+](=O)[O-])cc1	11µM	n	n	u	n	n
O=C(c1ccc(Br)cc1)N1CCN(CCc2ccncc2)CC1	x	n	u	n	n	n
COCOc1c2c(c(OCOC)c3c(OCOC)cccc13)C(=NNS(=O)(=O)c1ccc(C)cc1)C1=C2CCCC1	x	x	n	x	x	x
CCOc1ccc(CN(C)C(=O)CCl)cc1	u	u	11.2µM	n	n	u
CCOC(=O)OC[C@H]1O[C@H](c2cc(C)cc(C)c2)C=C[C@H]1OC(=O)OCC	x	x	n	x	x	x
Cc1ccn2c(NC3CCCC3)c(-c3ccncc3)nc2c1	u	x	x	n	x	x
Cc1nn2c(c1-c1ccc(Cl)cc1)N=C(c1ccco1)CC2c1ccccc1 (stereo not given)	2.51µM	u	u	u	n	u
Clc1ccc(C(Cn2ccnc2)OCc2c(Cl)cccc2Cl)c(Cl)c1 (stereo not given)	n	n	x	-64.4	n	x
Cc1cc(NC(=O)COC(=O)c2c(Cl)cccc2Cl)no1	n	x	x	-68.1	x	x
O=C(c1ccc(N2CCN(C(=O)c3ccc(F)c(F)c3)CC2)cc1)c1cccc(F)c1	u	x	x	-72	x	x
CCOc1ccc(CN2CCOc3ccc(C(O)c4cccnc4)cc3C2)cc1 (stereo not given)	x	n	x	x	n	x
COc1ccc(OCc2cccc(C(=O)Nc3cc(C)on3)c2)cc1	u	x	5.8µM	n	x	u
CCOc1cc(C(=O)Nc2ccc(-c3nnc4n3CCCCC4)cc2)cc(OCC)c1OCC	x	n	x	n	n	n
COc1ccc(C#Cc2c(C=O)n(C)c3ccccc23)cc1	10µM	u	x	n	u	x
COc1ccc(CN2Cc3cnnn3-c3ccccc3C2C#N)cc1 (stereo not given)	3.98µM	u	x	-110.2	n	x
CCOc1ccccc1NC(=O)C1CCN(S(=O)(=O)Cc2ccccc2)CC1	x	n	u	n	n	n
OC(CNCCCN1CCCCC1)COc1ccccc1 (stereo not given)	10µM	x	u	n	u	n
COc1ccc(C(=O)NC2=NCCS2)cc1	n	n	u	n	n	n
CCOC(=O)CNC(=S)N(CCCN1CCCCCC1)Cc1cccs1	n	n	u	-88	n	n
COc1ccc(/C=N/NC(=O)c2ccc(N(C)S(=O)(=O)c3ccccc3)cc2)c(OC)c1	n	n	x	n	n	x
SMILES	HCV inh	Vaccinia mCherry	MARV entry inh	HCMV antiviral	VACV Venus inh	Lassa entry inh
Cn1c(C=O)c(C#Cc2ccccc2)c2ccccc21	7.9µM	u	x	n	u	x
O=C(Nc1ccc2nc(N3CCOCC3)sc2c1)c1ccc(F)cc1	u	x	x	n	x	x
Cc1cc(C)c2c(-n3cccc3)c(C(=O)NCCCN3CCCCC3)sc2n1	x	n	u	n	n	n
Fc1cccc(Nc2cc3c(cn2)ncn3CC2CC2)c1	x	x	x	n	x	x
COc1ccccc1NC(=O)c1c(C)cc(C)nc1SCC(=O)Nc1ccc(C)c(C)c1	x	n	7.9µM	u	n	n
CC1CCN(CCCNC(=O)CCc2nnc3n(CCc4ccccc4)c(=O)c4ccccc4n23)CC1	u	n	u	n	n	n
CCOC(=O)c1c(NC(=O)c2ccco2)n(C2CCCCC2)c2nc3ccccc3nc12	u	n	n	n	n	u
CCOC(=O)Cc1nn(Cc2nc(-c3ccc(C#N)cc3)cs2)c(=O)c2ccccc12	10µM	n	u	u	n	u
Cc1ccc2cc3c(N)nn(C(=O)c4cccc(F)c4)c3nc2c1	x	n	n	n	n	n
